Data reported in PubChem BioAssay AID1159580 (chemical genetic matrix, 2015).
Values joined by “and” are separate entries in the source; they are usually repeats but may differ in a detail not shown here. Equal entries are not always repeated. Screen size: about 5,500 compounds; about 2,000 (36%) were called active. Inconclusive results (about 18%) are left out. Rule as the data show it: active = normalized growth mostly below about 0.91 (no sharp cut-off); inconclusive = no clear call, values can overlap the other calls; inactive = mostly above about 0.92. The list shows a part of the results.

Test: chemical genetic growth profiling, strain panel (AID 1159580);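 also: tested at 20 µM; growth read once vehicle control cultures reached saturation at 30 °C; 1 = growth at the plate median or of vehicle wells; lower values mean less growth of the strain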
Conditions: S. cerevisiae deletion strains, growth OD

Measured: normalized growth

COC(=O)C(N)CS (stereo unspecified)
inactive: locus YAL013W, strain DEP1, hits give low values 0.991 | locus YAL021C, strain ccr4, hits give low values 0.93 | locus YAL026C, strain drs2, hits give low values 0.967 | locus YAL030W, strain snc1, hits give low values 0.993 | locus YBL061C, strain skt5, hits give low values 0.998 | locus YBR009C, strain hhf1, hits give low values 0.958 | locus YBR021W, strain FUR4, hits give low values 0.994 | locus YBR023C, strain chs3, hits give low values 1.02 | locus YBR171W, strain sec66, hits give low values 0.984 | locus YBR229C, strain ROT2, hits give low values 0.992 | locus YBR231C, strain swc5, hits give low values 0.974 | locus YBR279W, strain paf1, hits give low values 1.01 | locus YCL011C, strain gbp2, hits give low values 0.996 | locus YCL016C, strain dcc1, hits give low values 1.04 | locus YCL029C, strain bik1, hits give low values 0.964 | locus YCL069W, strain vba3, hits give low values 0.954 | locus YCR088W, strain abp1, hits give low values 0.982 | locus YDL005C, strain med2, hits give low values 1 | locus YDL035C, strain GPR1, hits give low values 0.978 | locus YDL040C, strain nat1, hits give low values 0.99 | locus YDL074C, strain BRE1, hits give low values 0.98 | locus YDL101C, strain DUN1, hits give low values 0.984 | locus YDL134C, strain PPH21, hits give low values 0.977 | locus YDL185W, strain tfp1, hits give low values 0.966 | locus YDL192W, strain arf1, hits give low values 0.975 | locus YDR001C, strain nth1, hits give low values 0.984 | locus YDR069C, strain doa4, hits give low values 0.959 | locus YDR101C, strain arx1, hits give low values 0.985 | locus YDR137W, strain rgp1, hits give low values 0.924 | locus YDR150W, strain NUM1, hits give low values 0.996 | locus YDR159W, strain sac3, hits give low values 0.929 | locus YDR162C, strain NBP2, hits give low values 0.985 | locus YDR195W, strain ref2 1.03 | locus YDR297W, strain sur2, hits give low values 0.98 | locus YDR318W, strain mcm21, hits give low values 0.93 | locus YDR334W, strain swr1, hits give low values 0.959 | locus YDR335W, strain msn5, hits give low values 0.995 | locus YDR388W, hits give low values 0.951 | locus YDR392W, strain spt3, hits give low values 0.806 | locus YDR502C, strain sam2, hits give low values 0.98 | locus YEL003W, strain gim4, hits give low values 0.966 | locus YEL037C, strain rad23, hits give low values 0.978 | locus YEL061C, strain CIN8 (second series), hits give low values 0.966 | locus YEL061C, strain CIN8, hits give low values 0.997 | locus YER015W, strain faa2, hits give low values 0.997 | locus YER016W, strain bim1, hits give low values 0.997 | locus YER110C, hits give low values 0.991 | locus YER111C, strain swi4, hits give low values 1.03 | locus YER155C, strain BEM2 (second series), hits give low values 0.886 | locus YER155C, strain BEM2, hits give low values 1 | locus YER167W, strain BCK2, hits give low values 0.971 | locus YFR010W, strain ubp6, hits give low values 0.94 | locus YGL078C, strain dbp3, hits give low values 0.988 | locus YGL086W, strain mad1, hits give low values 0.976 | locus YGL167C, strain pmr1, hits give low values 0.977 | locus YGL173C, strain kem1, hits give low values 0.938 | locus YGL227W, strain vid30, hits give low values 0.971 | locus YGL240W, strain doc1, hits give low values 0.941 | locus YGL248W, strain PDE1, hits give low values 0.959 | locus YGL253W, strain hxk2, hits give low values 0.976 | locus YGR078C, strain PAC10, hits give low values 0.976 | locus YGR135W, strain pre9, hits give low values 0.947 | locus YGR229C, strain SMI1, hits give low values 0.949 | locus YGR252W, strain gcn5, hits give low values 0.883 | locus YHR013C, strain ard1, hits give low values 0.938 | locus YHR027C, strain rpn1, hits give low values 0.97 | locus YHR030C, strain SLT2, hits give low values 0.99 and 1.05 | locus YHR079C, strain IRE1 (second series), hits give low values 0.964 | locus YHR079C, strain IRE1, hits give low values 1.04 | locus YHR094C, strain hxt1, hits give low values 0.991 | locus YHR129C, strain ARP1, hits give low values 0.992 | locus YHR142W, strain chs7, hits give low values 1 | locus YHR200W, strain rpn10, hits give low values 0.973 | locus YIL066C, strain RNR3, hits give low values 0.975 | locus YIL073C, strain SPO22, hits give low values 0.903 | locus YIL125W, strain kgd1, hits give low values 0.991 | locus YIR030C, strain dcg1, hits give low values 0.984 | locus YJL092W, strain hpr5, hits give low values 0.995 | locus YJL095W, strain BCK1 (second series), hits give low values 0.995 | locus YJL095W, strain BCK1, hits give low values 0.929 and 1.04 | locus YJL115W, strain asf1, hits give low values 0.977 | locus YJL129C, strain trk1, hits give low values 1.01 | locus YJL134W, strain LCB3, hits give low values 0.996 | locus YJL154C, strain vps35, hits give low values 0.97 | locus YJL164C, strain tpk1, hits give low values 0.965 | locus YJL166W, strain qcr8, hits give low values 0.961 | locus YJL168C, strain set2, hits give low values 0.979 | locus YJL187C, strain SWE1 (second series), hits give low values 0.972 | locus YJL187C, strain SWE1, hits give low values 0.998 | locus YJR043C, strain POL32, hits give low values 0.977 | locus YJR066W, strain TOR1, hits give low values 0.998
